“And” between values parts separate entries of the source, which are not always exact repeats. Equal entries are not always repeated. Inconclusive results are not listed. Where a call stands in place of a potency, no number is given. Some compounds were tested as several samples or in several runs, with calls that do not always agree. The source made the active and inactive calls. Calls come from the whole dose curve; as a rule, active = well fitted cell-killing curve with a large enough effect in the repeat runs; inconclusive = weak or mixed curves, or effect the other way; inactive = flat fitted curve, though single readings scatter.
Potency is the fitted concentration of half-maximal effect.

A short description of the assay: qHTS assay to identify small molecule agonists of the sonic hedgehog signaling (Shh) pathway - cell viability counter screen (AID 1259366). Note: nearly all actives have a fitted effect of over 50% in size. The conditions noted are these: NIH/3T3 Gli1-Luc viability, CellTiter-Fluor, 24 h; series mostly up to 92.4 µM. An excerpt: National Center for Advancing Translational Sciences [NCATS]
NIH Chemical Genomics Center [NCGC]
U.S. Environmental Protection Agency [EPA]
National Institutes of Environmental Health Sciences [NIEHS]
National Toxicology Program [NTP]
U.S. Food and Drug Administration [FDA]
The sonic hedgehog (Shh) pathway is essential for normal embryonic development. Dysregulation of the Shh pathway can cause severe developmental defects in organs. Therefore chemicals that interfere with the pathway are potential developmental toxicants. A cell line designated 3T3Gli1-Luc (DMB/OARSA/CFSAN/FDA, Laurel, MD), a NIH/3T3 derived clone containing stably integrated Gli1-Luc reporter is used to detect chemical interference of the Shh pathway, by changes in the expression of the firefly Luc gene under the control of the Gli1 transcriptional response element. This cell line was used to screen Tox21 libraries for identifying and prioritizing the potential developmental toxicants that interfere Shh pathway. The cytotoxicity of the compounds was tested in parallel by measuring the cell viability using CellTiter-Fluor assay system (Promega, Madison, WI) in the same wells.
Tox21 Assay Protocol Summary:
3T3 Gli1-Luc cells were dispensed at 2,000 per well in 5uL of culture medium into white solid bottom 1536-well plates (Greiner Bio-One, Monroe, NC) using a Multidrop Combi (Thermo Scientific, Waltham, MA) dispenser. The assay plates were incubated at 37 C and 5% CO2 for 4hr, and then 23nL of compounds dissolved in DMSO and positive control were transferred using a Pintool station (Wako, San Diego, CA). The assay plates were incubated at 37C and 5% CO2 for 24hr. For viability read, after 23hr of compound treatment, 1uL of CellTiter-Fluor reagent (Promega Corporation, Madison, WI) was added to each well of the assay plates using Flying Reagent Dispenser (FRD, Aurora Discovery, San Diego, CA) and incubated the assay plates at 37C for 1hr. The fluorescence signal was quantified using a ViewLux plate reader (Perkin Elmer, Shelton, CT).
Background: Quantitative high-throughput screening tests each substance at several concentrations.
As to `O=S(=O)(O)c1ccc2nc(-c3ccccc3)[nH]c2c1`, the Potency result is “inactive”.
As for `Cc1cc(Cc2cc(C)cc(C(C)(C)C)c2O)c(O)c(C(C)(C)C)c1`, the Potency is 43.5 µM (active).
The same measure, in the same setting: the entry for `CC[C@@H](N)CO` is “inactive”; for `CN1C(=O)c2ccc([N+](=O)[O-])cc2C1=O` it is “inactive”.
Same read-out and setting: the entry for `CCCCN(CCO)CCCC` is “inactive”.
As for `c1ccc2c(c1)CCCC2C1=NCCN1` (stereo not given), the Potency result is “inactive”.
For the compound `C=CS(=O)(=O)O`, the Potency result was “inactive”.
`O=C1CC2(CCCC2)CC(=O)N1CCCCN1CCN(c2ncccn2)CC1`: the Potency entry was “inactive”.
Still for that read-out and setting: for `O=C1Nc2ccccc2C1(c1ccc(O)cc1)c1ccc(O)cc1` the value was 27.3 µM (active) and 9.44 µM (active); for `CCCCOCCOC(=O)c1ccccc1C(=O)OCCOCCCC`, “inactive”.
Same read-out and setting: the entry for `Cc1cccc([N+](=O)[O-])c1C(=O)O` is “inactive”.
The same measure, in the same setting: the entry for `NNCCc1ccccc1` is “inactive”; for `COC(=O)/C=C/c1ccccc1` it is “inactive”.
As to `CC1=CC(=O)c2ccccc2C1=O`, the Potency was 13.7 µM (active) and 13.3 µM (active).
The same measure, in the same setting: the figure for `CN(C)c1ccc2nc3ccc(=[N+](C)C)cc-3sc2c1` is 26.2 µM (active) and 43.3 µM (active) and 29.8 µM (active); for `COc1ccc(COC(C)=O)cc1` it is “inactive”; for `COc1nc(C)nc(Cl)c1NC1=NCCN1` it is “inactive”.
On the same count and under the same terms, for `Cc1ccc(S(=O)(=O)Oc2ccc(N=Nc3ccc(-c4ccc(N=Nc5c(O)ccc6cc(S(=O)(=O)O)cc(S(=O)(=O)O)c56)c(C)c4)cc3C)cc2)cc1` the value was 24.4 µM (active) and 15.9 µM (active); for `COC(=O)[C@H]1[C@H]2C[C@@H]3c4[nH]c5cc(OC)ccc5c4CCN3C[C@H]2C[C@@H](OC(=O)c2cc(OC)c(OC)c(OC)c2)[C@@H]1OC`, “inactive”.
Regarding `CC(=O)OCCOCCOCCOC(C)=O`, the Potency result was “inactive”.
The same measure, in the same setting: for `CCN(CC)C(=O)Nc1ccc(OCC(O)CNC(C)(C)C)c(C(C)=O)c1` (stereo not given) the value was “inactive”; for `CNC1(C)C2CCC(C2)C1(C)C` (stereo not given), “inactive”.
The same measure, in the same setting: for `CCCOC(=O)c1cc(O)c(O)c(O)c1` the value was 43.1 µM (active).
Regarding `CCCCCCCCCCCCCCCCCl`, the viability change, negative = cytotoxic is 0.0419% [at 19 µM] (inactive).
Turning to `CC(=O)Nc1ccc(C(=O)CCl)cc1`, the Potency was 21.7 µM (active).
Still for that read-out and setting: the figure for `Cc1cc(OCCOCC[N+](C)(C)Cc2ccccc2)ccc1C(C)(C)CC(C)(C)C` is 48.3 µM (active); for `c1ccc2cc3c(ccc4ccccc43)cc2c1` it is “inactive”.
The same measure, in the same setting: for `CCC(C)(C)C(=O)O[C@H]1C[C@@H](C)C=C2C=C[C@H](C)[C@H](CC[C@@H]3C[C@@H](O)CC(=O)O3)[C@H]21` the value was “inactive”.
Still for that read-out and setting: for `CCCCCCCCCCCCCC[P+](CCCC)(CCCC)CCCC` the value was 27.1 µM (active); for `Oc1c(Cl)cc(Cl)c(Cl)c1Cc1c(O)c(Cl)cc(Cl)c1Cl`, 30.5 µM (active) and inactive; for `CC(=O)N[C@@H](CS)C(=O)O`, “inactive”.
For `Nc1nc(=S)c2[nH]cnc2[nH]1`, the Potency result is “inactive”.
Same read-out and setting: the entry for `CC(C(O)c1ccc(O)cc1)N1CCC(Cc2ccccc2)CC1` (stereo not given) is “inactive”; for `OCCOCCN1CCN(C(c2ccccc2)c2ccc(Cl)cc2)CC1` (stereo not given) it is 26.9 µM (active); for `CCOC(=O)C(C)C(C)=O` (stereo not given) it is “inactive”.
Still for that read-out and setting: for `CCCN[C@H]1CCc2nc(N)sc2C1` the value was “inactive”; for `C/C=C/c1ccc(OCC)c(O)c1`, “inactive”; for `O=C(Oc1ccccc1)c1ccccc1O`, “inactive”.
The same measure, in the same setting: the entry for `CC1COc2c(N3CCN(C)CC3)c(F)cc3c(=O)c(C(=O)O)cn1c23` (stereo not given) is “inactive”.
With `O=C(Cl)c1cccc(C(=O)Cl)c1`, the Potency entry is “inactive”.

For the origin of these results see PubChem BioAssay (Tox21).
